In the supplement of paper PMC10849652:
Targets with a hit are over-represented here; the source holds about 7,900 in all. About 0.6% of all pairs of compound and target were hits. A number with no mark means an inactive call.

Tests used:
Assay in all cases: log2 fold change, soluble protein after heating vs DMSO (PISA); higher = thermal stabilisation; K562 cells, 10 uM, 30 min; active = over 0.2 and 3.5 SD of the protein, either way, in both replicates (recomputed)
[1] = compound: CC[C@@H]1C(=O)N(C)c2cnc(Nc3ccc(C(=O)NC4CCN(C)CC4)cc3OC)nc2N1C1CCCC1
Summary of the method: (§1)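 K562 cells at 2×10^6 cells/mL were given 10 μM compound for 30 min. Aliquots then went through 3 min of heating across 48°C-58°C, were pooled, and were extracted in PBS with 0.5% NP-40 at 4°C, and the supernatant after 21,000xg for 90 min was quantified by TMTpro 16plex LC-MS/MS with channel sums equalised. Thermal stability relative to control samples, from duplicates, is given as log2 fold change.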

volasertib = compound: CC[C@@H]1C(=O)N(C)c2cnc(Nc3ccc(C(=O)N[C@H]4CC[C@H](N5CCN(CC6CC6)CC5)CC4)cc3OC)nc2N1C(C)C [volasertib]
Summary of the method: as §1

[2] = compound: CC[C@H](C)N1C=C(C2=C(C=C(C=C21)C3=CN=C(C=C3)N4CCNCC4)C(=O)NCC5=C(C=C(NC5=O)C)C)C
Summary of the method: as §1

epoxomicin = compound: CC[C@H](C)[C@@H](C(=O)N[C@@H]([C@@H](C)O)C(=O)N[C@@H](CC(C)C)C(=O)[C@]1(CO1)C)NC(=O)[C@H]([C@@H](C)CC)N(C)C(=O)C [epoxomicin]
Summary of the method: as §1

[3] = compound: CCn1c(C(=O)N(C2CC2)C2CC2)cc2c3c(ncn3C)c(Nc3cc(C)n(C)n3)nc21
Summary of the method: as §1

[4] = compound: CCn1cc(-c2ccnc3[nH]c(-c4cccc(CN(C)C)c4)cc23)c(-c2ccc(NC(=O)N(C)C)cc2)n1
Summary of the method: as §1

[5] = compound: CN(C)CC(=O)Nc1ccc2[nH]c(=O)c3ccccc3c2c1
Summary of the method: as §1

rosiglitazone = compound: CN(CCOC1=CC=C(C=C1)C[C@H]2C(=O)NC(=O)S2)C3=CC=CC=N3 (racemic) [rosiglitazone]
Summary of the method: as §1

[6] = compound: CN1C2=C(C3=C1C(=O)N(N=C3)CC4=CC(=CC=C4)N)SC(=C2)S(=O)C
Summary of the method: as §1

[7] = compound: CN1CCC(CNc2ccc3ncc(-c4cccc(OC(F)(F)F)c4)n3n2)CC1
Summary of the method: as §1

saracatinib = compound: CN1CCN(CCOc2cc(OC3CCOCC3)c3c(Nc4c(Cl)ccc5c4OCO5)ncnc3c2)CC1 [saracatinib]
Summary of the method: as §1

sotrastaurin = compound: CN1CCN(c2nc(C3=C(c4c[nH]c5ccccc45)C(=O)NC3=O)c3ccccc3n2)CC1 [sotrastaurin]
Summary of the method: as §1

alvocidib = compound: CN1CC[C@H](c2c(O)cc(O)c3c(=O)cc(-c4ccccc4Cl)oc23)[C@H](O)C1 [alvocidib]
Summary of the method: as §1

Tubastatin A = compound: CN1CCc2c(c3ccccc3n2Cc2ccc(C(=O)NO)cc2)C1 [Tubastatin A]
Summary of the method: as §1

[8] = compound: CNC(=O)C1=CC=CC=C1NC2=NC(=NC=C2Cl)NC3=C(C=C(C=C3)N4CCOCC4)OC
Summary of the method: as §1

defactinib = compound: CNC(=O)c1ccc(Nc2ncc(C(F)(F)F)c(NCc3nccnc3N(C)S(C)(=O)=O)n2)cc1 [defactinib]
Summary of the method: as §1

rucaparib = compound: CNCc1ccc(-c2[nH]c3cc(F)cc4c3c2CCNC4=O)cc1 [rucaparib]
Summary of the method: as §1

[9] = compound: CNc1nc(-c2ccc3c(N)n[nH]c3c2)cc(N2C[C@@H](C(=O)NC3CCCCC3)CC[C@H]2C)n1
Summary of the method: as §1

encorafenib = compound: COC(=O)N[C@@H](C)CNc1nccc(-c2cn(C(C)C)nc2-c2cc(Cl)cc(NS(C)(=O)=O)c2F)n1 [encorafenib]
Summary of the method: as §1

[10] = compound: COC(=O)[C@H](CCSC)NC(=O)C1=C(C=C(C=C1)NC[C@H](CS)N)C2=CC=CC=C2
Summary of the method: as §1

Chain of UniProt Q5VIR6 (Q5VIR6 whole entry, looked up): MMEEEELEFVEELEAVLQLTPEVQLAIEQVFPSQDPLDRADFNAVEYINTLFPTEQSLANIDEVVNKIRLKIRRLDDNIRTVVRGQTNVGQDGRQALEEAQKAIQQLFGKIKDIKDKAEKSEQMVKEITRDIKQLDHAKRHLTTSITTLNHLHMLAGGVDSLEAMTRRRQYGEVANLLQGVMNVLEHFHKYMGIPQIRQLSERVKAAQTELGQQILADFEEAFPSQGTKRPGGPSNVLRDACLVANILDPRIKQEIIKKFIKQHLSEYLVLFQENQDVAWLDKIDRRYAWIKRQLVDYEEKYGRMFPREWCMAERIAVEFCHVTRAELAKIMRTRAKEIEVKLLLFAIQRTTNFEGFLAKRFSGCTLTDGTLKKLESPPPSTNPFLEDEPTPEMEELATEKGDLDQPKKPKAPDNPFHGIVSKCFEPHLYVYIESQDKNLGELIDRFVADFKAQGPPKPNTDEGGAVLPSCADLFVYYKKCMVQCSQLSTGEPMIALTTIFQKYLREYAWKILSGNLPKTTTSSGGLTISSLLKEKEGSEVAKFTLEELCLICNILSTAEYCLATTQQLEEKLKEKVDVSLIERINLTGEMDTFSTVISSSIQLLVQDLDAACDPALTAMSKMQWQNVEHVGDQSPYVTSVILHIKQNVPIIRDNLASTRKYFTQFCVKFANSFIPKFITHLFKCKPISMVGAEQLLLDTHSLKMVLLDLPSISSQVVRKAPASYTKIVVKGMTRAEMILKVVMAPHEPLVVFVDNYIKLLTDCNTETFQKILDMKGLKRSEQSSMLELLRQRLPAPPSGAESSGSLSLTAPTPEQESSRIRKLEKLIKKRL
Chain of UniProt Q9BZH6 (Q9BZH6 whole entry, looked up): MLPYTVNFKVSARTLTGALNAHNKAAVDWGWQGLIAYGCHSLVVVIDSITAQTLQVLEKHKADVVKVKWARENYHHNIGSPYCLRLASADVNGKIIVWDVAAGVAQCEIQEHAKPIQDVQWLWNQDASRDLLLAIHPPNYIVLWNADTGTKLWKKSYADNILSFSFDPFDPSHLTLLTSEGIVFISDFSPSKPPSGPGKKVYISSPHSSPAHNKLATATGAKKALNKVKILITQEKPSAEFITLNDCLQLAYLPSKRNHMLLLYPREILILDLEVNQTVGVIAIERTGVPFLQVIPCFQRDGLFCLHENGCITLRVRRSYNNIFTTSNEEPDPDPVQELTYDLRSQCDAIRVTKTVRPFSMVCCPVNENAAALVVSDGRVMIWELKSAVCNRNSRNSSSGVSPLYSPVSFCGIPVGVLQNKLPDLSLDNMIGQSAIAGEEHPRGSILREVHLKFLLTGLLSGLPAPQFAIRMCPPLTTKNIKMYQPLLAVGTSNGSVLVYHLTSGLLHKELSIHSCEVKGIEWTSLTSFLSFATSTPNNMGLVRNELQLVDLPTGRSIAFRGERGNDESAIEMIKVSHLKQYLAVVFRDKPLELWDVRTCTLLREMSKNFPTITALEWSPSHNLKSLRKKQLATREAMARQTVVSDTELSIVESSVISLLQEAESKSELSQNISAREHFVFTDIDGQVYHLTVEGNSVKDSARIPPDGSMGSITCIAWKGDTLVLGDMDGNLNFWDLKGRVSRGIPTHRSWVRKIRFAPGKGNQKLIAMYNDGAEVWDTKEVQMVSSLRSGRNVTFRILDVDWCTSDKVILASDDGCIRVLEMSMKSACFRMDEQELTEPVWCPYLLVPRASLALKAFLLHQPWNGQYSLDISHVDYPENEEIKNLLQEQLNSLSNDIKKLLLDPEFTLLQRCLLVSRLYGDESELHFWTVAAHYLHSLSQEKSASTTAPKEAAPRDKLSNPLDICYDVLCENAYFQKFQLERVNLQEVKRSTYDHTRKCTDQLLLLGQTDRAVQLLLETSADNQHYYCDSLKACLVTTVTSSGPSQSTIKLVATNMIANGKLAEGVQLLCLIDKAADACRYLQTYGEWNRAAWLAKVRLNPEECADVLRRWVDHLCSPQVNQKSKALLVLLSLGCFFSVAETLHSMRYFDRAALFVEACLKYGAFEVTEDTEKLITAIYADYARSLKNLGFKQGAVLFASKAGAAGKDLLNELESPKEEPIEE
Chain of UniProt Q16881 (Q16881 whole entry, looked up): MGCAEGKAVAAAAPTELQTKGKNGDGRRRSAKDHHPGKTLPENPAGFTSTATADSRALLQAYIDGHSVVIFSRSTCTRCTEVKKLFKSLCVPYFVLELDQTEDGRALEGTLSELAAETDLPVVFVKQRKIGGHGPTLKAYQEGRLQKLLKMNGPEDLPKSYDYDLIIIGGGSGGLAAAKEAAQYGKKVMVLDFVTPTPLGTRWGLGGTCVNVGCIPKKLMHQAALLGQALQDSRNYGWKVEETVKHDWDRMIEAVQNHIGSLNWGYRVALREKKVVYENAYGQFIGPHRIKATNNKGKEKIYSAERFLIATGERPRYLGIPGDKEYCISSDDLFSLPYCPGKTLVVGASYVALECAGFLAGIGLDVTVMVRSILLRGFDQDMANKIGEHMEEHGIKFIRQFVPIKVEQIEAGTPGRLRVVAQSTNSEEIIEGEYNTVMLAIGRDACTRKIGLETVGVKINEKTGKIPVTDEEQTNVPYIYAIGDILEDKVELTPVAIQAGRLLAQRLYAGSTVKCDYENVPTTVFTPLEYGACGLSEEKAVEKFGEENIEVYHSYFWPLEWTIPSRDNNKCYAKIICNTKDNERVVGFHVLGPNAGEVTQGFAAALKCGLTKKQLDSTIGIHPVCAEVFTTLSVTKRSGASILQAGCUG
Chain of UniProt Q9H6R7 (Q9H6R7 whole entry, looked up): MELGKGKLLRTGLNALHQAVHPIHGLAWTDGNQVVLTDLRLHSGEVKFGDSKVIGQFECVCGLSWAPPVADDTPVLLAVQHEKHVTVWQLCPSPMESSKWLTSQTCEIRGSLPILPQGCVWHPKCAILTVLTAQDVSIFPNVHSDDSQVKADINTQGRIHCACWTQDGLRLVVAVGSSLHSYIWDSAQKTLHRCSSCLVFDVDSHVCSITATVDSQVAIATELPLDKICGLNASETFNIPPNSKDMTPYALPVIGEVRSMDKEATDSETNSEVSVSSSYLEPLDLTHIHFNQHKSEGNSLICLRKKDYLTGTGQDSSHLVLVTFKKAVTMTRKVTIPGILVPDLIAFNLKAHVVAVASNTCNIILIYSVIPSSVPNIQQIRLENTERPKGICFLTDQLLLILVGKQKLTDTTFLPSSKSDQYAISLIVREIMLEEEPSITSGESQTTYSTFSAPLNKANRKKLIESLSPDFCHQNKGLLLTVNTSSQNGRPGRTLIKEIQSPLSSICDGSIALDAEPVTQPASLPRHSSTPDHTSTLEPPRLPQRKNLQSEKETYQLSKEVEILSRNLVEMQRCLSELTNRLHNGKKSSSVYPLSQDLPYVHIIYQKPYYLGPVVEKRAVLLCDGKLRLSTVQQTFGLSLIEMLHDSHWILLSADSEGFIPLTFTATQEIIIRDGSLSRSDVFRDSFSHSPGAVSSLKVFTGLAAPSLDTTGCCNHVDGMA
Chain of UniProt Q14157 (Q14157 whole entry, looked up): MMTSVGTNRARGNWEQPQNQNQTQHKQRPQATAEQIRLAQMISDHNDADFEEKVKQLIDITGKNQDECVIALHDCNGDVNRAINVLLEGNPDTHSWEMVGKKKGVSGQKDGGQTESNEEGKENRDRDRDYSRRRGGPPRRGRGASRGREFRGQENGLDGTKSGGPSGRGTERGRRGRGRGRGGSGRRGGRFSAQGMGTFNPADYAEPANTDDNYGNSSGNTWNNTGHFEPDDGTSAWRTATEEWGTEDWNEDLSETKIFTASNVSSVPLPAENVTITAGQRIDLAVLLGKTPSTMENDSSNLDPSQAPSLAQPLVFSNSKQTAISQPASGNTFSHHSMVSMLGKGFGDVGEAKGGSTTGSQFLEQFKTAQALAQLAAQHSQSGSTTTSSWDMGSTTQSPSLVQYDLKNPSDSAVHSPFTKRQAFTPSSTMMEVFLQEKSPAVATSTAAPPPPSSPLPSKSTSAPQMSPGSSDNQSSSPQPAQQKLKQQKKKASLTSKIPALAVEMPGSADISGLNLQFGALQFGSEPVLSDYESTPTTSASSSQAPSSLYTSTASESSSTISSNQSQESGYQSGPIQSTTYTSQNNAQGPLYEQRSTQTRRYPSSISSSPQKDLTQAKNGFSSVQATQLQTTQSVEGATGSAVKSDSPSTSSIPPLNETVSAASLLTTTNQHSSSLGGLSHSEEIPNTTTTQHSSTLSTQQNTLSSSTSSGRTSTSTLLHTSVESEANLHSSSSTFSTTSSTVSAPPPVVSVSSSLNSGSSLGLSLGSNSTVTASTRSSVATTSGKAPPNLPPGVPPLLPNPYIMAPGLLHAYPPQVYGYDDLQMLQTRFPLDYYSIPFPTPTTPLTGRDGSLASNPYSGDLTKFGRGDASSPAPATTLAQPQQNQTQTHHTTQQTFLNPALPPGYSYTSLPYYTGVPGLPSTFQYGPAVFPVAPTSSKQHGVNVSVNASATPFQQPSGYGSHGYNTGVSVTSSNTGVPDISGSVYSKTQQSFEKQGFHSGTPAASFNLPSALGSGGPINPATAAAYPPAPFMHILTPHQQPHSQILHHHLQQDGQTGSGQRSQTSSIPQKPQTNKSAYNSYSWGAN
Chain of UniProt Q9BXJ8 (Q9BXJ8 whole entry, looked up): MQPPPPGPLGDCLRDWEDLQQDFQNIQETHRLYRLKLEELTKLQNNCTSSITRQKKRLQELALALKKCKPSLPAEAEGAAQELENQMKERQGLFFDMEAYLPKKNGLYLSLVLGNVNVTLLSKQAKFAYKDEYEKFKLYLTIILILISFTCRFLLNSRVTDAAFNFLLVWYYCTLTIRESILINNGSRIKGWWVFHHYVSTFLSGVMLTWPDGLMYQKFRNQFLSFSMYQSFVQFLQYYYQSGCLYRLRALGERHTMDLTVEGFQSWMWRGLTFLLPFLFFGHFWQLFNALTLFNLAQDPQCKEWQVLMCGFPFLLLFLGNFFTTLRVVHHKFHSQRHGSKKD
Chain of UniProt Q15388 (Q15388 whole entry, looked up): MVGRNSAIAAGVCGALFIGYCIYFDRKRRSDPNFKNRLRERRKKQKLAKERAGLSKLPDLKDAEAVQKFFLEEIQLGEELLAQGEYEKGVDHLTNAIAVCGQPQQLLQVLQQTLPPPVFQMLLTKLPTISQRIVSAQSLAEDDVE

Row | Target | log2 fold change [1] | log2 fold change (volasertib) | log2 fold change [2] | log2 fold change (epoxomicin) | log2 fold change [3] | log2 fold change [4] | log2 fold change [5] | log2 fold change (rosiglitazone) | log2 fold change [6] | log2 fold change [7] | log2 fold change (saracatinib) | log2 fold change (sotrastaurin) | log2 fold change (alvocidib) | log2 fold change (Tubastatin A) | log2 fold change [8] | log2 fold change (defactinib) | log2 fold change (rucaparib) | log2 fold change [9] | log2 fold change (encorafenib) | log2 fold change [10]
1 | WDR11 (UniProt Q9BZH6) | 0.079 | 0.031 | -0.183 | 0 | 0.062 | 0.089 | -0.061 | 0.08 | 0.009 | -0.131 | -0.079 | 0.059 | 0.06 | -0.029 | -0.021 | 0.016 | -0.382 (active) | -0.052 | -0.034 | 0.017
2 | VRK1 (UniProt Q99986) | -0.184 | -0.159 | 0.102 | 0.169 | -0.107 | -0.06 | 0.135 | 0.105 | -0.028 | -0.03 | -0.057 | 0.152 | 0.285 | 0.07 | 0.05 | -0.041 | 0.048 | 0.108 | 0.043 | -0.04
3 | TMEM120A (UniProt Q9BXJ8) | 0.127 | -0.053 | 0.119 | 0.198 | -0.011 | -0.128 | 0.015 | 0.149 | -0.061 | 0.07 | 0.036 | -0.098 | -0.084 | 0.069 | -0.013 | -0.104 | -0.559 (active) | -0.036 | 0.184 | -0.047
4 | WDR43 (UniProt Q15061) | 0.029 | -0.029 | -0.04 | -0.026 | 0 | 0.036 | 0.004 | -0.025 | -0.04 | 0.192 | 0.031 | 0.014 | 0.062 | -0.045 | 0.001 | 0.101 | 0.07 | -0.002 | -0.009 | -0.007
5 | UTP4 (UniProt Q969X6) | 0.032 | 0.006 | -0.017 | -0.02 | 0.001 | 0.043 | -0.036 | -0.006 | -0.061 | 0.233 (active) | 0.05 | 0.013 | 0.104 | -0.097 | 0.015 | 0.178 | 0.086 | 0.002 | -0.016 | 0.041
6 | UFM1 isoform 2 (UniProt P61960) | 0.116 | 0.012 | 0.069 | 0.029 | 0.034 | -0.001 | 0.114 | -0.03 | 0.004 | -0.005 | 0 | 0.044 | -0.037 | -0.158 | 0.022 | -0.065 | -0.114 | -0.024 | 0.01 | -0.082
7 | TSG101 (UniProt Q99816) | -0.137 | -0.268 (active) | 0.036 | 0.065 | -0.011 | -0.021 | 0.002 | 0.023 | -0.018 | -0.124 | -0.008 | -0.047 | -0.076 | 0 | 0.011 | -0.12 | -0.006 | -0.044 | -0.007 | -0.032
8 | UBAP2L isoform 1 (UniProt Q14157) | -0.026 | -0.417 | 0.046 | -0.005 | 0.059 | 0.026 | -0.004 | 0.001 | 0 | -0.023 | -0.001 | 0.063 | -0.092 | -0.016 | 0.038 | -0.02 | -0.017 | -0.073 | -0.014 | -0.015
9 | WDCP (UniProt Q9H6R7) | -0.196 | -0.477 (active) | 0.102 | 0.127 | -0.062 | 0.071 | 0.057 | 0.047 | 0.124 | -0.019 | -0.039 | -0.034 | 0.054 | -0.032 | 0 | -0.016 | 0.14 | -0.02 | 0.043 | -0.006
10 | TOP2A isoform 4 (UniProt P11388) | 0.198 | 0.226 | 0.106 | -0.231 | 0.052 | 0.156 | -0.194 | -0.169 | 0.526 | 0.128 | -0.168 | 0.006 | 0.261 | 0.103 | 0.102 | 0.438 | 0.434 | 0.273 | 0.288 | -0.086
11 | WDR62 isoform 4 (UniProt O43379) | -0.02 | -0.496 (active) | 0.04 | 0 | 0.006 | 0.007 | -0.035 | 0.064 | 0.047 | -0.161 | -0.025 | 0.037 | -0.074 | 0.027 | -0.165 | -0.06 | -0.035 | 0.017 | 0.015 | 0.014
12 | TSFM (UniProt P43897) | -0.003 | -0.092 | 0.046 | 0.212 | -0.062 | 0.074 | 0.081 | 0.069 | -0.041 | -0.056 | 0.057 | -0.157 | -0.132 | 0.063 | 0.021 | -0.166 | -0.001 | -0.073 | 0.167 | -0.082
13 | TOMM20 (UniProt Q15388) | -0.135 | -0.075 | -0.068 | -0.089 | 0.078 | -0.017 | -0.005 | -0.022 | -0.033 | -0.271 (active) | 0.012 | -0.005 | -0.001 | -0.031 | -0.028 | -0.011 | -0.009 | -0.034 | -0.131 | 0.033
14 | VPS53 isoform 4 (UniProt Q5VIR6) | -0.095 | -0.358 (active) | 0.033 | 0.041 | -0.094 | 0.022 | 0.007 | 0.023 | 0.016 | -0.128 | 0.029 | -0.102 | -0.146 | 0.017 | -0.009 | -0.056 | 0.061 | -0.028 | 0.06 | -0.001
15 | USP34 (UniProt Q70CQ2) | -0.215 | -0.455 (active) | -0.023 | 0.02 | -0.027 | -0.043 | 0.014 | 0.065 | 0.015 | -0.201 | 0.006 | -0.102 | -0.274 | 0.069 | -0.049 | -0.164 | -0.055 | -0.015 | 0.08 | 0.002
16 | TXNRD1 (UniProt Q16881) | 0.004 | 0.05 | 0.006 | 0.054 | -0.032 | -0.049 | -0.003 | 0.067 | -0.096 | -0.006 | -0.012 | 0.058 | -0.05 | -0.001 | 0.022 | -0.015 | -0.113 | 0.032 | -0.033 | -0.001
